The text below walks through data of the OligoGym collection.
Also: reference of the scale not given here.

One assay concerns the target PARP11. Nature of the assay: pooled miR-30 sensor sort-seq; sequence = guide strand. The following applies: shRNA.
As for TTTTTTTCTTGAGCTGAGCCTT, the sensor-assay potency score (higher = more potent) is -0.839.

TTGAGTATTCACATTCTCCCAG: the sensor-assay potency score (higher = more potent) was -0.0297.

Sequence TTGCGATCCATCGTCTTCCCAA came in with a sensor-assay potency score (higher = more potent) of -0.797. Regarding TAAAGCTTCCTTGACCACCGAG, the sensor-assay potency score (higher = more potent) was 0.0153.

TACTTGAGTATTCACATTCTCC yielded a sensor-assay potency score (higher = more potent) of -0.755. Take TTAATCTGAGGCACACCTCTTT: the sensor-assay potency score (higher = more potent) was determined as 0.16.

TAAGCTGATATGGTACTTGAGT showed a sensor-assay potency score (higher = more potent) of -0.461.

In the case of TTTAATTCGGTTGCGATCCATC, the sensor-assay potency score (higher = more potent) was -0.893.

Take TATAAATTCACATAGCTCCCGT: the sensor-assay potency score (higher = more potent) was 0.0491.

The next assay addresses PATL1. Described as above. The following applies: shRNA.
TTTTTCTCCTCTTGTCTCGAAC yielded a sensor-assay potency score (higher = more potent) of -1.11.

Consider TATTCTGTTGCTGTCTCTGATG, for which the sensor-assay potency score (higher = more potent) is -1.31. Same read-out and setting: with TGATCTTGATGACTGCTCCGGT the figure was 0.466; with TTTGTGCTTTCTGTCATCCATT, -0.905. TTTGTGTTGATTCTGTAGCAGG yielded a sensor-assay potency score (higher = more potent) of -0.627. Sequence TTATTCACACTAGAAACGGTAA yielded a sensor-assay potency score (higher = more potent) of -0.529. Sequence TTTTCGGATACACATGATCTGT showed a sensor-assay potency score (higher = more potent) of -1.26. In the case of TGTCACAACAGCATCAATCATT, the sensor-assay potency score (higher = more potent) was -0.773. On to TTTCTCAATTATAACAAGGGTT, for which the sensor-assay potency score (higher = more potent) was -0.533.

In turn, TTGAGGTAGGTTCATTAGCTGT had a sensor-assay potency score (higher = more potent) of -1.61. On the same count and under the same terms, with TTTCGGATACACATGATCTGTA the figure was -0.0955.

TAGCAGGGTCTGAACTCTGTAG: the sensor-assay potency score (higher = more potent) was -0.715.

A further assay concerns the target PCDH11X. The description is as above. The following applies: shRNA.
Turning to TTGAACTGCATAGCAGTTGTCA, the sensor-assay potency score (higher = more potent) was -0.535. Sequence TTGATCTTAGCATTAGGCCCAC came in with a sensor-assay potency score (higher = more potent) of -0.682.

On to ATCAGTAACACTCACTTGCAAA, for which the sensor-assay potency score (higher = more potent) was -1.63. Still for that read-out and setting: to TGTATCAGTAACACTCACTTGC belongs 0.683; to TAACTACTTTGATTGAACGTAT, -0.315; to TTTTCTGGCATTTCTTCTCGGA, -0.435. Turning to TTGTAGGACTACATACATCATA, the sensor-assay potency score (higher = more potent) was -0.797. In turn, TTCAGTGCTTTTGCGCACCAGT returned a sensor-assay potency score (higher = more potent) of -0.711. For TTTACTTTCATCACGTAGGTAT, the sensor-assay potency score (higher = more potent) turned out to be 0.803.

For the sequence AATAGTGACAAAATTAAGCAGC, the sensor-assay potency score (higher = more potent) is -0.804. As to TTAAGCAGCAAGTTCTTAGGGG, the sensor-assay potency score (higher = more potent) is 0.683.

A further assay has as its target PCDHA4. The description is as above. The following applies: shRNA.
TTCTACTTCCACAATAACTCTA: the sensor-assay potency score (higher = more potent) stood at 0.0225.

TTGGATTTCACATTTGGCGAAA showed a sensor-assay potency score (higher = more potent) of -0.705. ATGTCTTTGTCGGACACGCTGA returned a sensor-assay potency score (higher = more potent) of -1.17.

The sequence TTTGTCGGACACGCTGATCAGG came in with a sensor-assay potency score (higher = more potent) of -0.74.

Turning to TTGTGTTGCTGGGAACACCGGC, the sensor-assay potency score (higher = more potent) was -0.469. TTTTCTAGTAATCTCACCTTAT displayed a sensor-assay potency score (higher = more potent) of -0.448. Still for that read-out and setting: to TCTACTTCCACAATAACTCTAC belongs 0.0889; to TTAAGTTTAATTACCAATGTTC, -0.347.
